Test results taken from PubChem BioAssay AID588493 (Sanford-Burnham Center for Chemical Genomics, 2011).
The campaign covered roughly 360,000 compounds. About 2,100 (0.58%) were called active. The sample as a whole holds a higher share of actives than the screen did. Values without a mark were called inactive.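 How the source made its calls: active means inhibition at 20 µM, scaled to each plate's controls, above about 33% (limit read from the data); inactive means the rest.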

Target: 26S proteasome non-ATPase regulatory subunit 14 (Homo sapiens) (UniProt O00487)
Sequence (O00487 whole entry, looked up): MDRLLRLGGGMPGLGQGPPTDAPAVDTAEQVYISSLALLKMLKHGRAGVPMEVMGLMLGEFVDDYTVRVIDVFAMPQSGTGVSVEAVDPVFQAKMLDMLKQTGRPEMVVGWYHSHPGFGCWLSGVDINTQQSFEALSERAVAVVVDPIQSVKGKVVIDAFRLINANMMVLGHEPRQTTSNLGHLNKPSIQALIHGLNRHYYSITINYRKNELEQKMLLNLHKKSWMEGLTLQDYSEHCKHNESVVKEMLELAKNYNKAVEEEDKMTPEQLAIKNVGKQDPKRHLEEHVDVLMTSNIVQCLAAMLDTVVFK
Experiment: inhibition of 26S proteasome subunit Rpn11 – biochemical, fluorescence polarization, uHTS, primary screen (AID 588493)
Conditions: human 26S proteasome, Ub4-pepOG fluorescence polarization, at 20 µM, stronger effect = higher value

Row | SMILES | inhibition
1 | c1cc2c(c(NC3=NCCCS3)c1)CCCC2 | 3.9%
2 | O=C(C1CC(=O)N(C2CCCC2)C1)N1CCC2(CC1)OCCO2 (stereo not given) | 3.4%
3 | Cn1c(C(=O)N2CCC(C(=O)N3CCC4(CC3)OCCO4)CC2)cc2sccc21 | 3.9%
4 | COc1ccc(C2NCc3ccc4c(c3-n3cccc32)OCO4)cc1OC (stereo not given) | 7.6%
5 | O=c1[nH]c(=O)n(CCc2ccccc2)c(O)c1/C=N/N1CCOCC1 | 5.5%
6 | CCc1cccc2c(C#N)cn(CC(=O)N3CCOCC3)c12 | -6.2%
7 | CCN1C(=O)C(=Cc2c(C)n(CC(=O)NCC3CCCO3)c3ccccc23)C(=O)N(CC)C1=S (stereo not given) | 62% (active)
8 | O=C(N/N=C/c1c(O)n(Cc2ccccc2)c(=O)[nH]c1=O)c1ccccc1 | -6.7%
9 | Cn1c(O)c(C(=Nc2ccc(F)cc2)c2ccccc2)c(=O)n(C)c1=O | -3.9%
10 | O=c1[nH]c(=O)n(Cc2ccccc2)c(O)c1/C=N/Nc1c(F)c(F)c(F)c(F)c1F | 41.6% (active)
11 | Fc1cccc(F)c1CN1CCN(Cc2c(F)cccc2F)CC1 | -4.8%
12 | Cc1cccc(N2C(=O)NC(=O)/C(=C\c3cnn(-c4ccccc4)c3)C2=O)c1 | 119% (active)
13 | CN(C)C(=O)Oc1ccc2c(c1)O/C(=C\c1ccccc1)C2=O | 5.7%
14 | COC(=O)C1=C(c2ccc(F)cc2OCc2ccccc2)C[C@@H]2CC[C@H]1N2C(=O)NCc1ccc(Cl)cc1 | 7.7% [20S core pre-blocked with epoxomicin]
15 | COc1ccc(C2C=C(C)Oc3c2c(=O)oc2ccccc32)cc1OC (stereo not given) | 6% [20S core pre-blocked with epoxomicin]
